Most compounds without a hit are left out; they make up all but 1.6% or so of the library.
STAT1 blocker: inhibitors of IFN-gamma induced STAT1 signaling. NIH 3T3 STAT1-luciferase reporter, luminescence. inhibition, % at 5.5 µM. actives 0.35% (n = 200,000). AID 920;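 active means inhibition above a set limit, the mean inhibition across all tested compounds plus 3 SD, cut at about 34% in these data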;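 further: 0% = IFN-gamma with DMSO and 100% = IFN-gamma with 300 µM nifuroxazide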
STAT3 inh-1: inhibitors of IL-6 induced STAT3 signaling; U3A cells, IL-6 STAT3-luciferase reporter, luminescence; host cell line lacks STAT1; inhibition, % at 5.5 µM; actives 0.89% (n = 190,000);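 active means inhibition above the mean inhibition across all screened compounds plus 3 SD, cut at about 44% in these data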;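 further: 0% = DMSO only wells and 100% = 100 µM nifuroxazide control wells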
PPC-1+TRAIL kill: compounds killing PPC-1 cancer cells with TRAIL present (potentiator screen, no TRAIL-free arm); actives 0.41% (n = 220,000); PPC-1 cells + TRAIL, ATPLite viability luminescence; cell killing (% activity), % at 4 µM or 5 µM;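 active means cell killing above 50% in the first pass at 4 µM, then a duplicate retest at 5 µM averaging 50% or more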;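 further: plate controls were cells with TRAIL plus DMSO for no effect and medium-only wells lacking cells for full effect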
C8 TRAIL sens: caspase-8 TRAIL sensitization. actives 1% (n = 360,000). inhibition (viability loss, TRAIL sensitization), % at 10 µM. NB7+C8 cells + TRAIL, ATPlite viability luminescence;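 active means compounds causing at least 50% loss of cell viability in the single-dose screen, relative to plate controls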
Platelet DG rel: platelet dense granule release activity; human platelet-rich plasma, SFLLRN dense granule ATP release, luminescence; inhibition, %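 (compounds screened at 7.5 µM in platelet-rich plasma)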; actives 0.22% (n = 300,000); AID 1663;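 active means mean replicate score, as percent of positive control, at or above 50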
STAT3 inh-2: STAT3 inhibition, confirmation assay; shares compounds with STAT3 inh-1; inhibition, % at 5.7 µM; U3A cells, IL-6 STAT3 luciferase reporter, luminescence; cell line lacks STAT1; actives 45% (n = 1,200);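 active means inhibition above the hit cutoff computed for the primary STAT3 screen, cut at about 44% in these data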;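 further: 0% = IL-6 plus DMSO and 100% = IL-6 plus nifuroxazide control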
NFkB inh 2: inhibits NF-kappaB, counter-screen to STAT3 inhibitors. AID 1308. inhibition, % at 5.7 µM. shares compounds with STAT3 inh-1. HEK293T NF-kB luciferase reporter, TNF-alpha induced. actives 36% (n = 1,200);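 active means inhibition above the mean of solvent-only control wells plus 3 SD, cutoff set per campaign, cut at about 13% in these data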;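 further: 0% = TNF-alpha with DMSO and 100% = TNF-alpha with MG high control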
STAT1 inh 2: counter-screen for STAT3 inhibitors: STAT1 inhibition; shares compounds with STAT3 inh-1; NIH 3T3 STAT1-luciferase reporter, IFN-gamma induced, luminescence; inhibition, % at 5.7 µM; actives 27% (n = 1,200);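 active means inhibition above the mean plus 3 SD of solvent-only control wells, limit set per screening run, cut at about 16% in these data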;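 further: 0% = DMSO with IFN-gamma and 100% = nifuroxazide control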
Numbers without * were called inactive; nt = not tested or not shown.

SMILES | STAT1 blocker | STAT3 inh-1 | PPC-1+TRAIL kill | C8 TRAIL sens | Platelet DG rel | STAT3 inh-2 | NFkB inh 2 | STAT1 inh 2
CCCCNC(=O)c1nc(C2CCN(S(=O)(=O)c3ccc(S(C)(=O)=O)cc3)CC2)oc1-c1ccccc1 | nt | nt | nt | 0 | nt | nt | nt | nt
COC(=O)[C@@]12C[C@@H](CC(=O)N3CCN(C(=O)C4CC4)CC3)C(=O)N(Cc3ccccc3)C1=CCC(C)(C)C2 | nt | nt | nt | -10 | nt | nt | nt | nt
CN(C)c1ccc2nc3ccc(=O)cc-3sc2c1 | nt | nt | nt | 30 | nt | nt | nt | nt
Cn1c(=O)c2cc(NC(=O)NCCc3ccccc3)ccc2n1Cc1ccc(F)cc1 | nt | nt | nt | -12 | nt | nt | nt | nt
Cc1c(Cl)cnc(NC(=O)COC(=O)c2ccc3ncsc3c2)c1Cl | 15 | 50* | -13 | 3 | -1 | 35 | 12 | 8
CC(C)C1C(=O)N(Cc2cn(CC3CCCCC3)nn2)CCS(=O)(=O)N1Cc1ccc(-c2ccccc2)cc1 (centres undefined) | nt | nt | nt | 14 | nt | nt | nt | nt
Cc1cc(C)c(NN=c2c(=O)c3ccccc3c2=O)c(C)c1 | -24 | -3 | 1 | -6 | -9 | nt | nt | nt
COCCn1c(C)cc(C(=O)CSc2nnc3ccccn23)c1C | 31 | 74* | 18 | 16 | 2 | 21 | 0 | -32
COc1ccc(C(=O)CSc2nnc(Cn3cnc4ccccc43)o2)cc1 | 10 | 73* | 3 | 43 | -4 | 49* | 14* | 2
O=C(Nc1ccc(S(=O)(=O)N2CCCC2)cc1)c1ccc(CN2CCOCC2)cc1 | 5 | 65* | 21 | 27 | 1 | 52* | 15* | 13
COC(=O)CCCn1cc(CN(C)C2CN(Cc3cn(CCCC(=O)OC)nn3)S(=O)(=O)C2)nn1 (centres undefined) | nt | nt | nt | -12 | nt | nt | nt | nt
CC(C)Cn1c(N)c(C(=O)COC(=O)CCc2nc3ccccc3s2)c(=O)n(C)c1=O | 25 | 70* | 3 | 14 | 0 | 74* | 8 | 16
O=C(NCc1ccccc1)c1cc(C2CCCCN2C(=O)c2cccs2)on1 (centres undefined) | nt | nt | nt | 5 | nt | nt | nt | nt
OC1(c2ccc(OC(F)F)cc2)CSC(=Nc2cccnc2)N1C1CC1 (centres undefined) | 15 | 53* | 3 | 9 | -5 | 40 | 3 | 10
Cc1cc(C)n(Cc2ccc(NC(=O)c3ccc(COc4ccccc4Br)cc3)cc2)n1 | 5 | 52* | 15 | 18 | 6 | 52* | 9 | -1
Cc1cc(C(=O)Nc2cccc(C(=O)O)c2)c(C)o1 | 10 | -17 | -24 | 0 | 6 | nt | nt | nt
COc1cccc(N2CCN(c3c4c(nc5ncnn35)CCC4)CC2)c1 | 8 | 56* | 2 | 15 | -1 | 43* | 12 | 17*
CCCCc1ccc(NC(=O)c2cnccn2)cc1 | 26 | 62* | 21 | 55* | 1 | 29 | -23 | -66
O=c1c(-c2ccco2)nc2ccccc2n1C(c1ccccc1)c1nc2ccccc2[nH]1 (centres undefined) | nt | nt | nt | 20 | nt | nt | nt | nt
O=C(Nc1ccc(S(=O)(=O)N2CCCCC2)cc1)c1ccc(CN2CCOCC2)cc1 | 12 | 83* | 43 | 33 | -9 | 80* | 29* | 9
Cc1ccc(NC2=Nc3ccccc3CC2)cc1 | 5 | 44* | -3 | 24 | -22 | 32 | -10 | -62
CCOC(=O)c1ccc(NC(=O)c2cnccn2)cc1 | -20 | 15 | 10 | -3 | 0 | nt | nt | nt
CCOC(=O)C1=C(C(=O)OCC)N(Cc2ccccc2)CCC1=O | nt | nt | nt | -16 | nt | nt | nt | nt
COC(=O)c1ccccc1NC(=O)CSc1nc2cccnc2n1C | 5 | 0 | 6 | -5 | -7 | nt | nt | nt
O=c1[nH]nc(-c2ccccc2)c2ccccc12 | nt | nt | 20 | 3 | 7 | nt | nt | nt
SMILES | STAT1 blocker | STAT3 inh-1 | PPC-1+TRAIL kill | C8 TRAIL sens | Platelet DG rel | STAT3 inh-2 | NFkB inh 2 | STAT1 inh 2
Cc1cc2cc3c(cc2nc1SCC(=O)N1c2ccccc2CC1C)OCO3 (centres undefined) | 7 | 4 | 8 | 6 | 5 | nt | nt | nt
CC(C)(C)c1ccc(C(=O)Nc2cccc3c(=O)[nH][nH]c(=O)c23)cc1 | 7 | 67* | 31 | 47 | 11 | -6 | 3 | -21
Cc1ccsc1C(=O)Nc1ccc2c(c1)OCCO2 | -28 | 55* | 31 | 71* | 25 | 14 | -17 | -77
O=[N+]([O-])c1ccc(/C=N/N=C/c2ccc([N+](=O)[O-])o2)o1 | -89 | 58* | 10 | 13 | nt | 13 | -47 | -46
CC(C)(C)C(=O)Nc1ccc(C(=O)Nc2cccc(Oc3ccc(C(=O)O)c(C(=O)O)c3)c2)cc1 | nt | nt | nt | 30 | 0 | nt | nt | nt
O=C(N/N=C/c1ccncc1)c1cccc(NC(=O)c2ccc(Cl)cc2)c1 | -3 | 2 | 9 | -8 | -1 | nt | nt | nt
O=C(NC1CCCCC1)C(c1ccc2ncccc2c1)N(Cc1ccccc1)C(=O)c1ccc2c(c1)OCCO2 (centres undefined) | 9 | -1 | 16 | -6 | 3 | nt | nt | nt
Cc1ccc(/C=C/C(=O)NC2=NCCS2)cc1 | -52 | 71* | 50 | 76* | -12 | 35 | -9 | -122
CCCNC(=O)C1(C)CCCN(Cc2ccc(-c3ccccc3)cc2)C1 (centres undefined) | nt | nt | nt | 4 | nt | nt | nt | nt
O=C(NCc1cccnc1)c1c[nH]c2cc3c(cc2c1=O)OCCO3 | 6 | 60* | 22 | 38 | -8 | 23 | -15 | -23
CCN1C(=O)[C@H]2[C@@H](c3ccc(OC)cc3)N[C@]3(CCCN(CC4CCCCC4)C3=O)[C@H]2C1=O | nt | nt | nt | 6 | nt | nt | nt | nt
CCCCOc1ccc(-c2nc(-c3cccnc3)no2)cc1 | -29 | -4 | 31 | 17 | 6 | nt | nt | nt
CCN(CCCNc1cc2c(c(N)c1S(=O)(=O)O)C(=O)c1ccccc1C2=O)c1ccccc1 | nt | nt | nt | -1 | nt | nt | nt | nt
Cc1ccc(Cl)cc1N1CCN(C(=O)COc2ccc(S(=O)(=O)NC(C)C)cc2)CC1 | 11 | 60* | 14 | 16 | 2 | 49* | 10 | 10
Cc1ccc(S(=O)(=O)N2CC3C(=O)C[C@@H](c4ccccc4)N(S(=O)(=O)c4cccc(Cl)c4)C3CC2c2ccccc2)cc1 (some centres undefined) | nt | nt | nt | -7 | nt | nt | nt | nt
Cc1nn(C)c(C)c1/C=C/C(=O)c1ccc(Cl)cc1Cl | 25 | 66* | 4 | 23 | -4 | 65* | 13* | 16
O=C1NC(=O)C2(CCc3ccccc32)N1 (centres undefined) | 3 | 0 | 10 | -4 | -9 | nt | nt | nt
CCCCN1C(C)=CC(=C2C(=O)c3ccccc3C2=O)C=C1C | 18 | 71* | 31 | 66* | 11 | 16 | -26 | -132
COc1ccc2nc3c(cc2c1)c(NC(=O)c1cccs1)nn3CC(C)C | 7 | 59* | 21 | 28 | 0 | 54* | -10 | 2
Oc1ccccc1Nc1nc(NCC2CCCO2)c2ccccc2n1 (centres undefined) | 4 | 50* | 7 | -4 | 5 | 33 | -7 | 0
CCCCOc1ccc(C(=O)Nc2ccncc2)cc1 | 18 | 79* | 20 | 25 | 10 | 79* | 4 | 14

From PubChem BioAssay
